These results are taken from PubChem BioAssay (NCATS).

Experiment [1] addresses Lysosomal acid glucosylceramidase (Homo sapiens) (UniProt P04062). The experiment is described as follows: Glucocerebrosidase-p2 (AID 348; in the data active means potency below about 10 µM; further: potency means the concentration at half of the fitted maximal effect). The following applies: purified GBA, blue fluorogenic substrate, 40 min. The essentials:
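Normal human glucocerebrosidase (0.2 nM) with blue fluorogenic substrate (80 uM final) in citrate/phosphate pH 5.9 with 10mM sodium taurocholate, 0.01% tween-20; 40 min RT, NaOH/glycine stop; fluorescence Ex 365/Em 440; AC50 from a titration from 0.6 nM upwards.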

The target in experiment [2] is Cytochrome P450 1A2 (Homo sapiens) (UniProt P05177). The experiment is described as follows: p450-cyp1a2 (AID 410; calls by dose curve; further: potency means the concentration at half of the fitted maximal effect;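 on activity change, negative = inhibition: -100% = full effect of reference inhibitor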). As to conditions: recombinant CYP1A2, luciferin-ME demethylation, luminescence; series mostly up to 57 µM. The gist of the method: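 O-Demethylation of luciferin 6' methyl ether by human CYP1A2 is monitored as luciferase luminescence. Substrate sits at Km (100uM); enzyme is 20nM. Values are scaled to 57 uM furafylline as maximal inhibition.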

Experiment [3] is described as follows: Stat Signaling Pathway (AID 446; active means well fitted curve in either direction with a large enough effect, not every such curve was filed as active;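 further: ME-180 cervical cancer cells given 40 pM IL-6 alongside compound; SIE-controlled beta-lactamase reporter measured as 460/530 nm FRET emission ratio; on the % scale 0 is the no-effect control and ±100 the full control effect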). The following applies: ME-180 SIE beta-lactamase reporter, IL-6 stimulated, 5 h; at 7.69 µM (top of the series) unless noted. The essentials: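 Compound effects on IL-6-induced STAT reporter activity were measured in ME-180 cells. After overnight culture, cells were co-treated with 40 pM IL-6 for 5 hrs before beta-lactamase substrate loading at room temperature.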

Experiment [4] has as its target Glucocorticoid receptor (Homo sapiens) (UniProt P04150). The experiment is described as follows: GR-GFP Redistribution (AID 450;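 active means compounds whose dose series gives a full or clear partial fitted curve of increased nuclear translocation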; further: potency means the concentration at half of the fitted maximal effect). The following applies: U2OS GR-GFP nuclear translocation, laser cytometry, 2 h.
The target is the same in experiment [5]. The experiment is described as follows: GR-EFC Redistribution (AID 451; calls by dose curve; further: potency means the concentration at half of the fitted maximal effect). The following applies: CHO-K1 GR-EFC translocation, beta-gal luminescence, 2 h. The gist of the method:
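CHO-K1 cells expressing nuclear EA and GR-ED fragments of b-gal; compounds titrated up to 46 uM final, 2 h at 37 C. GR nuclear translocation read as complemented b-gal luminescence after 1 h RT detection.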

The target in experiment [6] is Mitogen-activated protein kinase 10 (Mus musculus) (UniProt Q61831). The experiment is described as follows: JNK3 AlphaScreen Assay (AID 530; active means well fitted curve in either direction with a large enough effect, not every such curve was filed as active;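 further: kinase came from lysate of stimulated human HepG2 cells; signal reports phosphorylation of biotinylated GST-cJun 1-79 at Ser73 with 10 µM ATP; on the % scale 0 is the no-effect control and ±100 the full control effect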). As to conditions: JNK3 lysate, c-Jun phosphorylation; series mostly up to 57.1 µM. The gist of the method: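 Activity was read by AlphaScreen after JNK3-containing HepG2 lysate (cytokine pre-activated) phosphorylated biotinylated GST-cJun with 10 uM ATP at room temperature. Phospho-Ser73 cJun antibody with Protein-A acceptor beads provided detection.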

Experiment [7] addresses 3',5'-cyclic-AMP phosphodiesterase 4B (Homo sapiens) (UniProt Q07343). The experiment is described as follows: qHTS Assay for Inhibitors of PDE-IV (AID 607; active means well fitted activation curve with a large enough effect in the main read-out, with a control signal flat, not every such curve was filed as active; further: % of control where 0% means no effect). The following applies: HEK293 ACTOne CNG channel cells, membrane potential fluorescence; series mostly up to 22.9 µM. The gist of the method:
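ACTOne HEK293 cells carry a modified cAMP-gated CNG channel and express endogenous PDE4; plated 1000 cells/well, compounds up to 22.9 uM final. Membrane-potential dye fluorescence (ex 535/em 590) was read; parental cells received 10 uM forskolin + 100 uM RO 20-1724.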
For orientation: qHTS replaces the single test concentration by a dilution series.

Experiment [8] in a line: qHTS Assay for Identification of Small Molecule Agonists for Hypoxia Response Element Signaling Pathway (AID 914; active means well fitted activation curve with a large enough effect in the signal ratio, with a control signal flat, not every such curve was filed as active; the % refers to the signal ratio; further: potency means the concentration at half of the fitted maximal effect). The following applies: ME-180 HRE-bla reporter, beta-lactamase ratio, CoCl2, 17 h; activation: stronger effect = higher value. The essentials: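 In Opti-MEM containing 0.5% dialyzed FBS and 10 mM HEPES, ME-180 HRE-bla cells received a compound titration and EC50 CoCl2. They were incubated 17 hours, then CCF4-loaded 2.5 hours at room temperature before ratio reading.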

The nature of experiment [9]: qHTS Assay for Lipid Storage Modulators (AID 1519; calls by dose curve). As to conditions: Drosophila S3 cells, BODIPY lipid droplet/cell ratio, laser cytometry, cells loaded with oleic acid; for activity change, negative = inhibition: at 57.5 µM (top of the series). The gist of the method: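 Cells seeded at 5,000 per well were treated with compounds over a concentration series and loaded with oleic acid (400 uM, as added). Lipid droplet fluorescence (488 nm excitation, 500-530 nm channel) was read by laser-scanning cytometry and normalized to 20 uM Triacsin C.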

In experiment [10] the target is Dual specificity protein kinase CLK4 (Homo sapiens) (UniProt Q9HAZ1). The experiment is described as follows: qHTS Assay for Inhibitors of CDC-like Kinase 4 (Kinase-Glo Assay) (AID 1770). Further: nearly all actives have a fitted effect of over 65% in size. Further: potency means the concentration at half of the fitted maximal effect. As to conditions: recombinant Clk4, Kinase-Glo ATP depletion luminescence; series mostly up to 66.7 µM. The gist of the method:
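25 nM Clk4 with 100 uM RS repeat peptide and 1 uM ATP (final) in Tris pH7.5, 10 mM MgCl2, 4.5 h at room temperature. Remaining ATP measured by Kinase-Glo luciferase luminescence.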

Experiment [11] has the same target. The experiment is described as follows: qHTS Assay for Inhibitors of CDC-like Kinase 4 (ADP-Glo Assay) (AID 1771). Further: nearly all actives have a fitted effect of over 70% in size. Further: potency means the concentration at half of the fitted maximal effect. The following applies: recombinant CLK4, ADP-Glo luminescence; series mostly up to 80 µM. The gist of the method: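 Compounds are pin-transferred onto substrate mix (100 uM RS peptide, 1 uM ATP), then 25 nM Clk4 is added. After 1 hr at room temperature, ADP-Glo reagent runs 45 min, detection reagent 30 min, then luminescence is read.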

For experiment [12] the target is unchanged. The experiment is described as follows: qHTS Assay for Inhibitors of CDC-like Kinase 4 (ADP-FP Assay) (AID 1795). Further: nearly all actives have a fitted effect of over 60% in size. Further: potency means the concentration at half of the fitted maximal effect. The following applies: Transcreener ADP fluorescence polarization; series mostly up to 50 µM. The essentials:
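Recombinant Clk4 (6.25 nM) phosphorylated 100 uM RS repeat peptide with 1 uM ATP in 25 mM Tris pH 7.5, 10 mM MgCl2, 0.5 mM EGTA, 2.5 mM DTT, 0.01% Triton X-100 for 1 h. ADP was detected by Transcreener ADP2 competitive fluorescence polarization after 30 min at room temperature.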

Experiment [13] can be described thus: Primary qHTS for small molecule stabilizers of the endoplasmic reticulum resident proteome: Secreted ER Calcium Modulated Protein (SERCaMP) assay (AID 1508630). Further: on the % scale 0 is the no-effect control and ±100 the full control effect. As to conditions: SH-SY5Y GLuc-SERCaMP (Gaussia luciferase released on ER calcium loss) secretion, thapsigargin, luminescence; series mostly up to 38.4 µM. The essentials: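 The SH-SY5Y reporter protocol was run at 3 concentrations up to 38.3 uM (primary) or 11 concentrations (follow-up): 16 h compound, 100 nM thapsigargin for 4 h, then extracellular luciferase luminescence.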

A short description of experiment [14]: AP1 Signaling Pathway (AID 357; active means well fitted curve in either direction with a large enough effect, not every such curve was filed as active;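 further: ME-180 reporter cells stimulated with EGF at its EC50 level; on the % scale 0 is the no-effect control and ±100 the full control effect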). As to conditions: ME-180 (cervical carcinoma) AP-1-bla reporter, EGF-induced, beta-lactamase ratio, 5 h; at 7.69 µM (top of the series) unless noted. The gist of the method: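 AP-1-bla ME-180 cells, Opti-MEM + 0.5% dialyzed FBS, plated overnight 37 °C. Cpd titration + EC50 EGF, 5 h 37 °C. CCF4 2.5 h RT; ex 405, em 460/530 ratio → %activity, AC50.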

Experiment [15] is described as follows: NFAT Signaling Pathway (AID 444; active means well fitted curve in either direction with a large enough effect, not every such curve was filed as active). As to conditions: Jurkat NFAT-bla M1, carbachol, beta-lactamase ratio, 5 h; at 7.69 µM (top of the series) unless noted. The gist of the method:
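Jurkat cells with NFAT-driven β-lactamase reporter and co-expressed M1 receptor, stimulated with carbachol (final 1 uM, ~EC50), compound titration, 5 h at 37 °C. CCF4 loaded 1 h at RT; 460/530 nm ratio gave %activity and AC50.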

The target of experiment [16] is Ubiquitin carboxyl-terminal hydrolase 1 (Homo sapiens) (UniProt O94782). The experiment is described as follows: Inhibitors of USP1/UAF1: Pilot qHTS (AID 504865).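 Further: rhodamine fluorescence freed from ubiquitin-rhodamine substrate followed over time; top concentration of the series differs between compounds; on the % scale 0 is the no-effect control and ±100 the full control effect; nearly all actives have a fitted effect of over 35% in size.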 The following applies: purified USP1/UAF1, Ub-rhodamine cleavage fluorescence; series mostly up to 54.9 µM. The essentials:
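USP1/UAF1 complex at 1 nM preincubated 15 min at room temperature with compound, then Ub-Rho substrate added at 150 nM final. Fluorescence (480/540 nm) read kinetically in 50 mM HEPES pH 7.8, 0.5 mM EDTA, 1 mM TCEP, 0.1 mg/ml BSA, 0.01% Tween-20.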

Experiment [17] addresses Cytochrome P450 3A4 (Homo sapiens) (UniProt P08684). The experiment is described as follows: qHTS Assay for Activators of Cytochrome P450 3A4 (AID 885). Further: nearly all actives have a fitted effect of over 65% in size. As to conditions: recombinant CYP3A4, Luciferin-PPXE luminescence, 60 min; series mostly up to 57.1 µM. The gist of the method: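 CYP3A4 activity: Luciferin-PPXE O-dealkylation, 25uM substrate, 200mM KPO4, RT throughout. Read-out is luciferase luminescence; higher values reflect activation.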

Where [18] appears, read: measured here: cell count channel max response.
[19] abbreviates: measured here: lipid channel max response.

Inconclusive results are not listed. Active and inactive are the calls of the source. Unless noted, the call rests on the fitted dose curve; in most records, active means well fitted curve in the direction sought with a large enough effect; inconclusive means small, poorly fitted or top-dose-only effect, or another doubt; inactive means no such curve, though single readings can be large; an effect the other way counts as inactive or inconclusive. Some results are limits rather than exact numbers.

Sequence of Ubiquitin carboxyl-terminal hydrolase 1 (Homo sapiens) (O94782 whole entry, looked up): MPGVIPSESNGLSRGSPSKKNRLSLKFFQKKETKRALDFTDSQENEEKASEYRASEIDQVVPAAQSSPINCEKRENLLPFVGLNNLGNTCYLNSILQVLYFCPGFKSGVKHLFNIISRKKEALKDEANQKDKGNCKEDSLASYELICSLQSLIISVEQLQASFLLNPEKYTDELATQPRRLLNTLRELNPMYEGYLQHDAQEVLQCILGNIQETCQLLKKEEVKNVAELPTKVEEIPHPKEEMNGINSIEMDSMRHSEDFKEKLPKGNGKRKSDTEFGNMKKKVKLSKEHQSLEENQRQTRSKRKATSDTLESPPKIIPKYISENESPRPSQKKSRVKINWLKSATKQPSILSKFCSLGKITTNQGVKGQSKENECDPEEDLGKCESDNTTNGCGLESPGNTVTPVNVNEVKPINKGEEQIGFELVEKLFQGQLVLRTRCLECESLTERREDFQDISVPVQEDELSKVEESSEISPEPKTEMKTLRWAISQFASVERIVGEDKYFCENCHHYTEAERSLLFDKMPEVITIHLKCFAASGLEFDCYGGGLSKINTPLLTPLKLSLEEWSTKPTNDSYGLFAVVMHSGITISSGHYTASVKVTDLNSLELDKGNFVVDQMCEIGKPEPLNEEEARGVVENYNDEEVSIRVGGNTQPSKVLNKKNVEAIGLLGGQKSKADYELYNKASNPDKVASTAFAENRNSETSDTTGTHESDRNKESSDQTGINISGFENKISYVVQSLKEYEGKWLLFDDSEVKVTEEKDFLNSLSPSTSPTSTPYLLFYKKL
Sequence of Dual specificity protein kinase CLK4 (Homo sapiens) (Q9HAZ1 whole entry, looked up): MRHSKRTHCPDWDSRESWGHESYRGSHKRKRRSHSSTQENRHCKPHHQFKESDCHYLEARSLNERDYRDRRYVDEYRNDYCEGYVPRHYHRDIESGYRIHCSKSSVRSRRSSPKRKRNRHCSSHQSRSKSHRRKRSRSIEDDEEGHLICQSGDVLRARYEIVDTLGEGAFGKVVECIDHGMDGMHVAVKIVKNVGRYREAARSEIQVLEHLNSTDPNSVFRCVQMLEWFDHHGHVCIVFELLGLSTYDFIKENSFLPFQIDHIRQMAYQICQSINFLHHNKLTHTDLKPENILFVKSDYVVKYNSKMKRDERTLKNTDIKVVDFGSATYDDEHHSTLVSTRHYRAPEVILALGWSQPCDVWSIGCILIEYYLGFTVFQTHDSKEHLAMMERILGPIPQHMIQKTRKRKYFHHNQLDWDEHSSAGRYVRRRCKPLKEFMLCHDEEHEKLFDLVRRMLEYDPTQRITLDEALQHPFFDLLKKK
Sequence of 3',5'-cyclic-AMP phosphodiesterase 4B (Homo sapiens) (Q07343 whole entry, looked up): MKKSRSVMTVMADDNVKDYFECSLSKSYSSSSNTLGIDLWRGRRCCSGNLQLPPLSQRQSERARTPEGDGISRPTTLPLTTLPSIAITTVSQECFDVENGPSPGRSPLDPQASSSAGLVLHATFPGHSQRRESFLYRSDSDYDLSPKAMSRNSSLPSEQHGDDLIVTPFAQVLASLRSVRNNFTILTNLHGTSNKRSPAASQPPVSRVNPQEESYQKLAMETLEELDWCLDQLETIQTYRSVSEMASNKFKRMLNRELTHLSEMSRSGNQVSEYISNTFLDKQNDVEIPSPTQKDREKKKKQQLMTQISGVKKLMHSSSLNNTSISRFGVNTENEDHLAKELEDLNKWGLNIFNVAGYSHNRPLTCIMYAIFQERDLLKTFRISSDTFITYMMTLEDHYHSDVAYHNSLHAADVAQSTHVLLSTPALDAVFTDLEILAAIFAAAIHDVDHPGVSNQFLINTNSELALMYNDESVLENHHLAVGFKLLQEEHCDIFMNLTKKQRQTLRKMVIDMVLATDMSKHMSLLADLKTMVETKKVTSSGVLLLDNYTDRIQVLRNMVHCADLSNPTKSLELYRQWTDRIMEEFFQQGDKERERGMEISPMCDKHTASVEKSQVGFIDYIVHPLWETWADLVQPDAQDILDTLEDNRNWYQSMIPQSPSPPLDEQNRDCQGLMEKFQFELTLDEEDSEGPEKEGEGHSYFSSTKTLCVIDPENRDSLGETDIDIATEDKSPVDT
Sequence of Lysosomal acid glucosylceramidase (Homo sapiens) (P04062 whole entry, looked up): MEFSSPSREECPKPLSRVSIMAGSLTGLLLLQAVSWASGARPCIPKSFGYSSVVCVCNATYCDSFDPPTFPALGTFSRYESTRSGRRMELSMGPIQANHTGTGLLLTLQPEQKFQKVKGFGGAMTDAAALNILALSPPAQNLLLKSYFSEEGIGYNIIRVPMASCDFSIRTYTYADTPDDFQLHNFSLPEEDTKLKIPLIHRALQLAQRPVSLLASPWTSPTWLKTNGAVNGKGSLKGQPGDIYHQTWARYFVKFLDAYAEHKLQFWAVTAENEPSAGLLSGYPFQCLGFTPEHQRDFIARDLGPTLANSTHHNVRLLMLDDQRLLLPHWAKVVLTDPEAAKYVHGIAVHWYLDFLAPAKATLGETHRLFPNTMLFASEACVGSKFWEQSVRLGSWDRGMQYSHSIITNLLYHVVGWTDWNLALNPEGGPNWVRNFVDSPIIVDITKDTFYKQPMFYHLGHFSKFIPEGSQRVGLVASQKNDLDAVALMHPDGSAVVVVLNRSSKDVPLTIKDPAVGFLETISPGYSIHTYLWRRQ
Sequence of Cytochrome P450 1A2 (Homo sapiens) (P05177 whole entry, looked up): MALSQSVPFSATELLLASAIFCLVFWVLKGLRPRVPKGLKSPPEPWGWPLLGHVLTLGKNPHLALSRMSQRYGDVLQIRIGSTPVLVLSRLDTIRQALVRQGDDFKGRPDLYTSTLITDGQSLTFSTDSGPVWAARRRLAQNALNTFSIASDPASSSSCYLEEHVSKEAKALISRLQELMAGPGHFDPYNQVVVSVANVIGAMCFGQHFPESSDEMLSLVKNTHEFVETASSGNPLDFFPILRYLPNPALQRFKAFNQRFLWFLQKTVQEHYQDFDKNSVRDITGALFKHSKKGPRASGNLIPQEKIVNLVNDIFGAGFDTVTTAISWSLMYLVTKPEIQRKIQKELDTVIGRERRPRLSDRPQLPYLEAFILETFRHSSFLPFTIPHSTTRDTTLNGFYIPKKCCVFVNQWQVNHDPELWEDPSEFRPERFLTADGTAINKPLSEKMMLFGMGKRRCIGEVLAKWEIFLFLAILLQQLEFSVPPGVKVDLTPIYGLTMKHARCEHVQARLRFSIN
Sequence of Glucocorticoid receptor (Homo sapiens) (P04150 whole entry, looked up): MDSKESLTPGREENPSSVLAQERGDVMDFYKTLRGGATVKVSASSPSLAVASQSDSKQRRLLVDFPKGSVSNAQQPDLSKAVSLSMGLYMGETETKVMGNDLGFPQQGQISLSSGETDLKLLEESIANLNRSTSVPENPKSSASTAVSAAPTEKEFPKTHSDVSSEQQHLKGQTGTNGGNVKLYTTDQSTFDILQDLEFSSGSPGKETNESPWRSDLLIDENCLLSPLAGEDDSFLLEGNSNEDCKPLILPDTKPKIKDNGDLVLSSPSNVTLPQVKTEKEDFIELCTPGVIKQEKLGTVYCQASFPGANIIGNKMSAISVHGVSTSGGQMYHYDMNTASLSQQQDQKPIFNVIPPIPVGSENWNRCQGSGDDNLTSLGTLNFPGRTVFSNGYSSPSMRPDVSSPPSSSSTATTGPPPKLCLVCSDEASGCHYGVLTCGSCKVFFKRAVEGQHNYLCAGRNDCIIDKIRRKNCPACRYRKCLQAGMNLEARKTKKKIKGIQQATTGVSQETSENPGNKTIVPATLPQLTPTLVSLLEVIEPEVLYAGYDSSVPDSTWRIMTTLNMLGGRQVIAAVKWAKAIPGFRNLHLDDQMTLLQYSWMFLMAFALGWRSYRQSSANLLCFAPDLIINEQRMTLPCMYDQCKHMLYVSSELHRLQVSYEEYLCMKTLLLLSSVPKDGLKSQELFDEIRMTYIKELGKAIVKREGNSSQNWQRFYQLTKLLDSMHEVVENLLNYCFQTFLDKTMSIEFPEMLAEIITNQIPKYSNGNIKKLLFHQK
Sequence of Cytochrome P450 3A4 (Homo sapiens) (P08684 whole entry, looked up): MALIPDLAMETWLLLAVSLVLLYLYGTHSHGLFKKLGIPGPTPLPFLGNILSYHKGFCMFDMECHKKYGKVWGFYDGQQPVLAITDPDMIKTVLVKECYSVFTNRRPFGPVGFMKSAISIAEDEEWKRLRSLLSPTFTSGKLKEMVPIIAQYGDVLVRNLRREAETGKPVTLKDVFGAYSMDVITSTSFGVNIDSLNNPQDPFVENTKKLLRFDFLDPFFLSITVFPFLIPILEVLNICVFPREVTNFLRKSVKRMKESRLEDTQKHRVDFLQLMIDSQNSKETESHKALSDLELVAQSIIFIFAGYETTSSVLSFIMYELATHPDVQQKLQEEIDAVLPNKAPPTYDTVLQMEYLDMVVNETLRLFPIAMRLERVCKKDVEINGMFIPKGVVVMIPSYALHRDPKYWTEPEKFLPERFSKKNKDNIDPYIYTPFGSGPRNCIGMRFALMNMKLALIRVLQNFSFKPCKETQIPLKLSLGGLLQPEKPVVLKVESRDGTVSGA

As for `COc1cccc(Cn2c(=O)c(-c3cc(F)cc(F)c3)nc3cnc(N(C)C)nc32)c1`, the Potency was > 11.4 µM (inactive) in [1], > 9.22 µM (inactive) in [4], > 46 µM (inactive) in experiment [5] and 0.398 µM (active) in experiment [8]. The Potency entry in [2], in [7], in experiment [10], in experiment [11], in [12] and in experiment [13] was “inactive” throughout. Moreover, the activity, negative = inhibition in experiment [3] was 91.4% [activator] (active). In addition, the call in experiment [6] was inactive. Besides, the activity change, negative = inhibition in experiment [9] is -0.73% (inactive). Further, the max response turned out to be 19.9% in experiment [9] (setting [18]) and 18.8% in experiment [9] (setting [19]).

Turning to `CS(=O)(=O)Nc1cccc(-c2ccc3ncnc(NC4CCNCC4)c3c2)c1`, the Potency in experiment [1] was > 11.4 µM (inactive); in [4] it was > 46 µM (inactive); in experiment [5], > 46 µM (inactive); in [10] it was 11.2 µM (active); in [11], 7.08 µM (active); in experiment [12] it was 11.2 µM (active). Also, the activity change, negative = inhibition was 6.55% (inactive) in [14], 0.249% (inactive) in [15] and 4.99% (inactive) in experiment [9]. Further, the activity, negative = inhibition in experiment [3] was 4.8% (inactive). In experiment [6], the call was inactive. The Potency result in experiment [7], in experiment [16] and in experiment [13] was “inactive” in each case. Besides, the results for the max response in [9] (setting [18]) and in experiment [9] (setting [19]) were 3.42% and 11%, respectively.

With `COc1ncc2nc(-c3ccc(F)cc3)c(=O)n(C)c2n1`, the Potency in [1] is > 11.4 µM (inactive); in [2] it was 0.501 µM (active); in experiment [4] it was > 9.22 µM (inactive); in experiment [5], > 46 µM (inactive); in [8], 3.16 µM (active). In experiment [6], the outcome was inactive. The Potency result in [7], in [17], in experiment [10], in experiment [11], in [12] and in experiment [16] was “inactive” throughout. In addition, in [13], the Potency entry was “inactive”. In experiment [9], the activity change, negative = inhibition was 7.5% (inactive). Besides, the max response in experiment [9] (setting [18]) is 17.8%; in experiment [9] (setting [19]), 25.2%.

Take `COc1ccc(-c2nc3cnc(Oc4cccc(Cl)c4)nc3n(CCC#N)c2=O)cc1`: the Potency was > 11.4 µM (inactive) in experiment [1], > 9.22 µM (inactive) in [4] and > 46 µM (inactive) in experiment [5]. Moreover, the activity change, negative = inhibition in [14] is -19.7% (inactive); in experiment [9], 2.97% (inactive). For the same compound, the activity, negative = inhibition in experiment [3] was -7.46% (inactive). Further, the call in experiment [6] was inactive. Besides, the Potency result in experiment [7], in experiment [10], in experiment [11], in experiment [12], in experiment [16] and in experiment [13] was “inactive” throughout. The max response is 13.8% in [9] (setting [18]) and 14.8% in experiment [9] (setting [19]).

Consider `CS(=O)(=O)Nc1cccc(-c2ccc3ncnc(Nc4ccccc4)c3c2)c1`, for which the Potency in [1] is > 11.4 µM (inactive); in [2] it was 1 µM (active); in experiment [4] it was > 46 µM (inactive); in experiment [5], > 46 µM (inactive); in experiment [10], 15.8 µM (active); in experiment [11] it was 14.1 µM (active). In addition, the Potency in experiment [12] is 14.1 µM (active). Moreover, the activity, negative = inhibition in [3] was -2.27% (inactive). Further, the call in experiment [6] was inactive. Also, the Potency entry in [7], in experiment [17], in [16] and in experiment [13] was “inactive” in each case. Besides, the activity change, negative = inhibition in experiment [9] was 5.6% (inactive). Besides, the results for the max response in experiment [9] (setting [18]) and in experiment [9] (setting [19]) were 6.09% and 11.8%, respectively.

For the compound `CCNc1ncc2nc(-c3ccccc3)c(=O)n(C[C@H]3CCCO3)c2n1`, the values for the Potency in experiment [1], in experiment [4] and in experiment [5] were > 11.4 µM (inactive), > 9.22 µM (inactive) and > 46 µM (inactive), respectively. Also, the activity change, negative = inhibition in experiment [14] is 0.0155% (inactive); in experiment [9] it was -15.5% (inactive). Further, in [6], the compound was called inactive. The max response in [9] (setting [18]) is 3.11%; in experiment [9] (setting [19]) it was -10%. In addition, the Potency result in experiment [10], in experiment [11], in experiment [12], in [16] and in experiment [13] was “inactive” in each case.
